PubChem BioAssay AID588852 (The Scripps Research Institute Molecular Screening Center, 2011)
Hit rate of the full screen: of about 360,000 compounds, about 4,600 (1.3%) were called active. Many of the other results were omitted from the sample, so actives are more common in it than they were. A number with no mark means an inactive call.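 Rule for the calls: active = percent inhibition above its own plate's cutoff, namely the mean of that plate's compound wells plus 3 SD; inactive = the rest.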

biological target: Muscarinic acetylcholine receptor M1 (Homo sapiens) (UniProt P11229); assay: CHRM1 blockers of acetylcholine calcium response – CHO-K1 cells, Fluo-8 calcium fluorescence, 1536-well, primary screen (AID 588852); conditions: CHO-K1 hM1, Fluo-8 calcium fluorescence, ACh EC80 antagonist; at 3 µM; active compounds read high;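 note: peak over basal fluorescence ratio during 140 s after agonist addition; 0% = ACh EC80 plus DMSO and 100% = DMSO alone without agonist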
Sequence (P11229 whole entry, looked up): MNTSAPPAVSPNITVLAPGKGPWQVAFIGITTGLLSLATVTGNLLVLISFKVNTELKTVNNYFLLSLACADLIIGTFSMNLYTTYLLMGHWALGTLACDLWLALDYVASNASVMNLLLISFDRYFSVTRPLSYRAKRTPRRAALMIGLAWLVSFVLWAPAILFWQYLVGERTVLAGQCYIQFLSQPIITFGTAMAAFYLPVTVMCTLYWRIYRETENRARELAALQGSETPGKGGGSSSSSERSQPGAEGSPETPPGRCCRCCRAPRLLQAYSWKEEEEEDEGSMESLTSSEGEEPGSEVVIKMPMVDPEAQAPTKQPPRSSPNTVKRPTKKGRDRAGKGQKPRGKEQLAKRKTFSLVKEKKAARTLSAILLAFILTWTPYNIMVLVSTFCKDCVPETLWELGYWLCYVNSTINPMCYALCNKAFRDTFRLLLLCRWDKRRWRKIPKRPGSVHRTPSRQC

Q: `COc1ccc(S(=O)(=O)NC(C)C(=O)N2CCCCCC2)cc1` (stereo unspecified) was tested. Which inhibition did it give?
A: -12.2%

Q: `COc1ccc(CCNC2=C(Cl)C(=O)N(Cc3ccccc3)C2=O)cc1OC` was tested. Which inhibition did it give?
A: 13.4%

Q: How did the inhibition turn out when `S=C(Nc1ccccc1)Nc1ccc2ccccc2c1` was run?
A: -3.01%

Q: Which inhibition does the source give for `CC(C)C(NC(=O)c1c(F)cccc1F)C(=O)NNC(=O)c1ccccc1` (stereo unspecified) here?
A: 7.65%

Q: With `S=C(NCCCc1cnc[nH]1)NCCCN(Cc1ccc(Cl)c(Cl)c1)c1ccc(Br)cn1` as the molecule, how does the inhibition read?
A: 0.91%

Q: For `COC(=O)c1ccccc1Sc1c(/C=N/OCc2ccc(Cl)cc2)c(C(F)(F)F)nn1C`, which inhibition is on record?
A: 6.15%

Q: With `CCOc1cc(/C=N/NC(=O)c2ccc(CSc3nncn3C)cc2)ccc1OCC(=O)N1CCOCC1` as the molecule, how does the inhibition read?
A: -1.07%

Q: `CN(C)N(C)C(=O)C(O)(c1ccccc1)c1ccccc1` was tested. Which inhibition did it give?
A: 17.7%

Q: `CCOC(=O)Nc1ccc2c(c1)N(C(=O)CCCl)c1ccccc1[S@]2=O` was tested. Which inhibition did it give?
A: -17.2%

Q: With `FC(F)(F)Oc1ccccc1C(c1nnnn1C1CCCCC1)N1CCN(C/C=C/c2ccccc2)CC1` (stereo unspecified) as the molecule, how does the inhibition read?
A: -18.7%

Q: For `NC1=NC(=O)C2(COC(c3ccccc3Cl)OC2)S1` (stereo unspecified), which inhibition is on record?
A: -9.62%

Q: For `OCCc1ccc(NCCc2ccco2)cc1`, which inhibition is on record?
A: 0.71%

Q: For `CCOC(=O)[C@H]1[C@H]2COc3ccc(Br)cc3[C@@H]2N2C(=O)CN(C)C(=O)[C@@]12C`, which inhibition is on record?
A: -4.45%

Q: For `COc1cc(OC)nc(N/N=C(\c2ccccc2)c2ccncc2)n1`, which inhibition is on record?
A: 1.36%

Q: `COc1ccc(CN(C)C(=O)c2cc(-c3ccc(C)cc3C)nc3ccccc23)c(OC)c1OC` was tested. Which inhibition did it give?
A: 26.6% (active)

Q: Which inhibition does the source give for `CC1=C(C(=O)N2CCOCC2)CC(CC(=O)NCCCN(C)C)C(=O)N1Cc1ccc(C(C)(C)C)cc1` (stereo unspecified) here?
A: -15.7%

Q: For `COc1ccc(CNS(=O)(=O)c2ccc(NC(=O)N3CCCCC3)cc2)cc1`, which inhibition is on record?
A: 33.3% (active)

Q: With `CC(=O)Nc1ccc(OC(=O)COc2ccc(Br)cc2)cc1` as the molecule, how does the inhibition read?
A: 1.05%

Q: Which inhibition does the source give for `CNS(=O)(=O)c1ccc(N2CCCC2=O)c([N+](=O)[O-])c1` here?
A: -23.5%

Q: With `COc1ccc(Cl)cc1NC(=O)CN(C)C(=O)c1cc2ccccc2cc1OC` as the molecule, how does the inhibition read?
A: -2.48%

Q: With `CN(C)CCOc1ccc(Cl)cc1C(C)(C)C` as the molecule, how does the inhibition read?
A: 66.2% (active)

Q: `O=C(CN1CCCCCC1)N1c2ccccc2Sc2ccc(C(F)(F)F)cc21` was tested. Which inhibition did it give?
A: 102% (active)

Q: For `CCN1C(=O)C(C(=O)NC(C)c2ccccc2)C2CC1(C)Oc1ccccc12` (stereo unspecified), which inhibition is on record?
A: -3.28%

Q: `CCN1C(=O)[C@@H]2[C@@H]3CN(S(=O)(=O)c4ccccc4C)[C@@H](c4ccc(Cl)cc4)[C@@H]3C(=O)C[C@@H]2C1=O` was tested. Which inhibition did it give?
A: 4.67%

Q: `CCOC(=O)N1CCN(Cc2nc3cc(NC(C)=O)ccc3n2C)CC1` was tested. Which inhibition did it give?
A: -2.65%

Q: With `CC(=O)Nc1ccc(CNc2nc(NCCN(C)C)nc3cc(-c4ccccc4)sc23)cc1` as the molecule, how does the inhibition read?
A: -17.6%

Q: With `CN1OC[C@@H]2CN(C(=O)C(C)(C)C)[C@H](c3ccc(-n4ccnc4)cc3)C[C@@H]21` as the molecule, how does the inhibition read?
A: 13.8%

Q: With `COc1cccc(OC)c1C(=O)N1CCN(Cc2ccccc2F)CC1` as the molecule, how does the inhibition read?
A: -1.36%

Q: Which inhibition does the source give for `COc1ccc(C2CC(c3cccs3)=NN2C(=O)CSc2nnc(N)s2)cc1OC` (stereo unspecified) here?
A: 48.8% (active)

Q: Which inhibition does the source give for `CN(Cc1ccccc1)C(=O)COc1ccccc1` here?
A: 1.72%

Q: For `Cc1cn([C@H]2C[C@H](O)[C@@H](/C=C/C(=O)NCCCc3ccccc3)O2)c(=O)[nH]c1=O`, which inhibition is on record?
A: -25.2%

Q: `O=C(c1cccs1)N1CCC(c2nc3ccccc3s2)CC1` was tested. Which inhibition did it give?
A: -0.25%

Q: Which inhibition does the source give for `N#C[C@]1(S(=O)(=O)c2ccccc2)C[C@@H]2ON=C(c3cccc(Br)c3)[C@@H]2C1` here?
A: 33.5% (active)

Q: How did the inhibition turn out when `CCCCNc1c(-c2ccc(OC)c(Sc3ccc(OC)cc3)c2)nc2ccc(Cl)cn12` was run?
A: 19.9%

Q: With `c1ccc2c(c1)CSc1sccc1C2=C1CCNCC1` as the molecule, how does the inhibition read?
A: 99.6% (active)

Q: How did the inhibition turn out when `Cc1ccc(C(=O)NCC(c2cccs2)N(C)C)cc1S(=O)(=O)N1CCOCC1` (stereo unspecified) was run?
A: 50.7% (active)

Q: For `CCCc1nc2c3ccccc3ccn2c1Cc1ccccc1C(F)(F)F`, which inhibition is on record?
A: 0.78%

Q: For `COc1ccc(CNC(=O)C(c2ccc(O)cc2)N(Cc2ccco2)C(=O)c2snc(C(N)=O)c2N)cc1` (stereo unspecified), which inhibition is on record?
A: 34.8% (active)

Q: With `CCCC1=Nc2cc(C(=O)NCc3ccco3)ccc2Sc2ccccc21` as the molecule, how does the inhibition read?
A: 13.6%

Q: With `COc1ccc(C(=O)NN2C(=O)C3C(c4ccccc4)C=CC(c4ccccc4)C3C2=O)cc1` (stereo unspecified) as the molecule, how does the inhibition read?
A: 27.3% (active)

Q: With `COc1cc(C2OC(c3cc(OC)c(OC)c(OC)c3)C(C)C2C)cc(OC)c1OC` (stereo unspecified) as the molecule, how does the inhibition read?
A: 0.63%

Q: Which inhibition does the source give for `COc1ccc(/C=N/NC(=O)C(C)N(c2ccc(OC)cc2)S(C)(=O)=O)cc1` (stereo unspecified) here?
A: 3.35%

Q: With `COc1ccccc1C(CNC(=O)c1ccc(C)c(S(=O)(=O)N2CCCCC2)c1)N(C)C` (stereo unspecified) as the molecule, how does the inhibition read?
A: 101% (active)

Q: With `Cc1ccc(-c2c3c(=O)n(C)c(=O)n(C)c3cn2-c2ccccc2O)cc1` as the molecule, how does the inhibition read?
A: 7.07%

Q: How did the inhibition turn out when `O=c1c2c(nc3n1CCCCC3)sc1c(O)cccc12` was run?
A: -13.7%

Q: With `CC(C)C1Nc2c(C(=O)O)cccc2C(Nc2ccccc2C(=O)O)C1(C)C` (stereo unspecified) as the molecule, how does the inhibition read?
A: 2.52%

Q: `Cc1ccc2cc3cc(C(=O)N4CCCCCC4)oc3nc2c1` was tested. Which inhibition did it give?
A: -17.6%

Q: With `CCCCNC(=O)CSc1nc2ccc(NC(=O)CSc3nnc(COc4ccccc4C)n3C)cc2s1` as the molecule, how does the inhibition read?
A: -13.4%

Q: For `CCc1ccc(N2CC(C(=O)NC3=NCCS3)CC2=O)cc1` (stereo unspecified), which inhibition is on record?
A: -11.6%

Q: For `CC(O)(c1cccc(F)c1)c1nc(-c2ccc3c(c2)OCO3)cs1` (stereo unspecified), which inhibition is on record?
A: 1.89%

Q: `Cn1ccnc1SCC(=O)Nc1ccc2c(c1)OCCO2` was tested. Which inhibition did it give?
A: -13.9%

Q: With `COc1ccccc1S(=O)(=O)NCc1ccc(C(=O)N(C)Cc2ccc(F)cc2)cc1` as the molecule, how does the inhibition read?
A: -14.8%

Q: With `COc1ccc(CCNc2ncnc3nc[nH]c23)cc1OC` as the molecule, how does the inhibition read?
A: 5.06%

Q: With `CN(C)CCNC(=O)c1cccc(-c2cnc3c(NC=O)cc(-c4cccc(C(F)(F)F)c4)cn23)c1` as the molecule, how does the inhibition read?
A: 2.76%

Q: For `Cc1sc2ccccc2c1CNC[C@H]1O[C@@H](n2ccc(=O)[nH]c2=O)[C@H](O)[C@@H]1O`, which inhibition is on record?
A: -6.07%

Q: With `O=C(CN1CCCCC1)N1c2ccccc2Sc2ccc(C(F)(F)F)cc21` as the molecule, how does the inhibition read?
A: 96.8% (active)

Q: How did the inhibition turn out when `C=CCn1c2c(c3ccccc31)CCC2` was run?
A: 3.67%

Q: How did the inhibition turn out when `CC1(C)Cc2c(sc3nc4n(c(=N)c23)CCCCC4)CO1` was run?
A: 53.3% (active)

Q: `C=CCSc1nsc(NC(=O)Nc2cccc(C(C)=O)c2)n1` was tested. Which inhibition did it give?
A: 38.7% (active)

Q: `CCOC(=O)[C@H]1[C@H]2COc3ccccc3[C@@H]2N2C(=O)CN(Cc3ccccc3)C(=O)[C@@]12C` was tested. Which inhibition did it give?
A: 7.51%

Q: For `Cn1c(=O)n(C)c2cc(S(=O)(=O)Nc3ccc(F)cc3)ccc21`, which inhibition is on record?
A: 0.75%

Q: With `CC(C)CN(C(=O)c1ccc2c(c1)OCO2)C1CCS(=O)(=O)C1` (stereo unspecified) as the molecule, how does the inhibition read?
A: 6.67%

Q: `O=C(CSc1nc2ncccc2[nH]1)Nc1ccc2c(c1)OCCO2` was tested. Which inhibition did it give?
A: -2.03%

Q: How did the inhibition turn out when `CN(C)C(CNC(=O)c1cccc(S(=O)(=O)Nc2ccc(Br)cc2)c1)c1ccco1` (stereo unspecified) was run?
A: -0.14%

Q: How did the inhibition turn out when `CCC1Oc2ccccc2N(CC(=O)NCCCN2CCN(CC)CC2)C1=O` (stereo unspecified) was run?
A: -1.31%

Q: `COc1ccc(C(=O)OCC(=O)c2ccc(C)c(S(=O)(=O)N3CCOCC3)c2)cc1OC` was tested. Which inhibition did it give?
A: 42% (active)

Q: With `C[C@@H]1CN([C@H](C)CO)C(=O)c2cc(-c3ccc(F)cc3)cnc2O[C@H]1CN(C)C(=O)c1ccc(F)cc1` as the molecule, how does the inhibition read?
A: -3.76%

Q: `Cc1ccc(SCC(=O)N2CCN(c3ccc(F)cc3)CC2)cc1` was tested. Which inhibition did it give?
A: 1.11%

Q: `CCOC(=O)c1ccc(NC(=O)CS(=O)(=O)c2cn(CC)c3ccccc23)cc1` was tested. Which inhibition did it give?
A: -2.75%

Q: `CSCCC(NC(=O)COc1ccccc1)C(=O)Nc1ccc(C)cc1` (stereo unspecified) was tested. Which inhibition did it give?
A: -7.4%

Q: For `COc1cccc2c1OCC(CN1CCN(C3CCCCC3)C(CCO)C1)=C2` (stereo unspecified), which inhibition is on record?
A: 28%

Q: How did the inhibition turn out when `Cc1ccccc1NC(=S)NC(=O)Cc1ccc(Cl)cc1` was run?
A: 14.3%

Q: `O=C(CSc1nc2ccccc2c(=O)n1CCCO)NC1CC1` was tested. Which inhibition did it give?
A: -2.1%

Q: For `CC(C)C[C@H](NC(=O)[C@@H]1O[C@H]1C(=O)O)C(=O)NCCCCN=C(N)N`, which inhibition is on record?
A: -28.2%

Q: For `Cc1ccc(S(=O)(=O)c2nc(NCCCn3ccnc3)sc2Cl)cc1`, which inhibition is on record?
A: 29.2% (active)

Q: For `COc1ccc(NC(=O)C2Cc3c(-c4ccc5c(c4)OCO5)ccnc3O2)cn1` (stereo unspecified), which inhibition is on record?
A: -14.1%

Q: Which inhibition does the source give for `COc1ccc(OC)c(Cc2cnc3nc(N)nc(N)c3c2C)c1` here?
A: -0.49%

Q: Which inhibition does the source give for `CC(C(=O)c1ccc(-c2ccccc2)cc1)[n+]1cccc(Br)c1` (stereo unspecified) here?
A: 35.1% (active)

Q: `CCOC(=O)C1=CCC(c2ccc(F)cc2)N(S(=O)(=O)c2ccc(C)cc2)C1` (stereo unspecified) was tested. Which inhibition did it give?
A: 34% (active)

Q: How did the inhibition turn out when `COc1ccc(C(CCN(Cc2ccc(OC)c(OC)c2)C(=O)CCl)c2ccccc2)cc1` (stereo unspecified) was run?
A: -0.77%

Q: Which inhibition does the source give for `COc1cc(-c2nc(S(=O)(=O)c3ccc(Cl)cc3)c(N(C)C)o2)cc(OC)c1OC` here?
A: -1.63%

Q: How did the inhibition turn out when `CC(=O)c1cccc(NC(=O)C2CCN(C(=O)c3ccccc3Cl)CC2)c1` was run?
A: -5.19%

Q: How did the inhibition turn out when `CN(Cc1ccc(C(F)(F)F)cc1)C(=O)[C@H]1O[C@@H](n2cnc3c(N)ncnc32)[C@H](O)[C@@H]1O` was run?
A: -26%

Q: How did the inhibition turn out when `COC(=O)c1ccc(CN2CCC(CO)(Cc3ccc(OC)cc3)CC2)cc1` was run?
A: 53.5% (active)

Q: For `Cc1ccc2c(NC(=O)C3CC3)cccc2n1`, which inhibition is on record?
A: -22.4%

Q: How did the inhibition turn out when `COc1ccccc1C(=O)Nc1ccc(C)c(S(=O)(=O)N2CCCCC2)c1` was run?
A: 5.17%

Q: With `CCOC(=O)N1CCN(S(=O)(=O)c2ccc(C(=O)Nc3ccc(F)cc3F)cc2)CC1` as the molecule, how does the inhibition read?
A: 5.69%

Q: With `COc1cc(CN2CCCC(C(=O)c3ccc(SC)cc3)C2)cc(Cl)c1O` (stereo unspecified) as the molecule, how does the inhibition read?
A: -1.81%

Q: With `Cc1cc2nc(-c3ccco3)c(Cc3cccc(F)c3)n2c(C)c1Br` as the molecule, how does the inhibition read?
A: -9.48%

Q: With `COc1ccccc1C1SCCN1C(=O)c1ccc([N+](=O)[O-])cc1` (stereo unspecified) as the molecule, how does the inhibition read?
A: 62% (active)

Q: With `C=C(C)c1cccc(C(C)(C)NC(=O)N2CCN(c3ncccn3)CC2)c1` as the molecule, how does the inhibition read?
A: -3.97%
